Compounds with a hit are over-represented: about 21% of the library has one in this group of screens.
NS1 function inh: qHTS Assay for Inhibitors of Influenza NS1 Protein Function | AID 2326, 2010 | Potency, µM (series often up to 46.1 µM), for the others: at the highest dose activity, positive = more growth | 270,000 compounds, 0.4% hits; calls by dose curve; further: potency means the concentration at half of the fitted maximal effect; actives are rising curves; nearly all actives have a fitted effect of over 50% in size
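Growth recovery, yeast-based: influenza A NS1 expressed in S. cerevisiae causes slow growth, and suppressors are detected by OD600. The parent strain without NS1 is used as positive control.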
Pf growth 96h: Primary qHTS for delayed death inhibitors of the malarial parasite plastid, 96 hour incubation | Potency, µM (series often up to 28.7 µM), inactives show at the highest dose activity change, negative = inhibition, hits mostly inhibitors | P. falciparum luciferase reporter growth, 96 h | 320,000 compounds, 6.9% hits | AID 504834, 2011; further: potency means the concentration at half of the fitted maximal effect; on the % scale 0 is the no-effect control and ±100 the full control effect
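Erythrocytes infected with luciferase-expressing P. falciparum were dispensed at 2% hematocrit and 0.05% parasitemia (final), then incubated with compounds 96 hours at 37 C in 5% CO2. Luminescence after detection reagent addition reported growth.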
Pf growth 48h: Primary qHTS for delayed death inhibitors of the malarial parasite plastid, 48 hour incubation; P. falciparum luciferase growth in erythrocytes, 48 h; Potency, µM (titrated, usually from 28.7 µM), for inactives: top-dose activity change, negative = inhibition, most hits filed as inhibitors; 310,000 compounds, 5.9% hits; further: potency means the concentration at half of the fitted maximal effect; on the % scale 0 is the no-effect control and ±100 the full control effect
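In quantitative HTS format, infected erythrocytes bearing luciferase-reporter parasites were treated for a single generation at 37 C. Luminescence after adding detection reagent served as the growth measure.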
Cycloheximide cs: Cycloheximide Counterscreen for Small Molecule Inhibitors of Shiga Toxin; 300,000 compounds, 12% hits; AID 2314, 2010; max response, %; cell reporter, cycloheximide protein synthesis inhibition counterscreen; in the data active means max response mostly above about 13%, no sharp cut-off; inactive means mostly below about 14%; further: read at 38.3 µM for the half of the compounds with a filed dose; 0% is about no effect
Shiga inhibitor: A qHTS for Small Molecule Inhibitors of Shiga Toxin. inhibition, % at 38.7 µM. 290,000 compounds, 9.2% hits. Vero cells, Shiga toxin protein synthesis inhibition reporter. AID 2315, 2010; in the data active means inhibition mostly above about 28%, no sharp cut-off; inactive means mostly below about 43%; further: 0% is about no effect
* = called active by the depositor; ? = inconclusive; nt = no result shown. Unless noted, the call rests on the fitted dose curve; in most records, active means well fitted inhibition curve with a large enough effect; inconclusive means small, poorly fitted or top-dose-only effect, or another doubt; inactive means no such curve, though single readings can be large or run the other way.

SMILES	NS1 function inh	Pf growth 96h	Pf growth 48h	Cycloheximide cs	Shiga inhibitor
O=C(Nc1ccc(NC(=O)c2cccs2)cc1)c1ccc(Br)o1	-4%	31%	nt	14	28
CCCS(=O)(=O)N1CCCC(C(=O)NCCN(CC)c2ccccc2)C1 (configuration not stated)	2%	13µM*	?	-5	17
CCCC(=O)Nc1cc(C)c(NC(=O)c2cccs2)cn1	nt	-10%	5%	14	-9
CC(C)(C)N(Cc1ccccc1)C(=O)COC(=O)c1cccc([N+](=O)[O-])c1	nt	-25%	70%	8	-6
O=C(NC1CCCCC1)C(c1ccc(F)cc1)N(Cc1ccco1)C(=O)c1ccccn1 (configuration not stated)	nt	43%	?	2	26
NC(=O)c1ccccc1Nc1nc2nc3ccccc3c(=O)n2cc1Br	0%	13%	1%	15*	38*
Cc1cccc(C)c1NC(=O)CSc1nnc(-c2cccnc2)o1	nt	-25%	15%	7	21
Cc1cc(NC(=O)c2ccco2)ccc1NC(=O)Cc1cccs1	2%	6.6µM*	61%	20*	32*
Cn1cnnc1SCC(=O)NCCC(c1ccccc1)c1ccccc1	-1%	nt	7%	-1	-12
Cc1ccc(OCc2nnc(NC(=O)c3ccco3)s2)c(C)c1	-8%	1.9µM*	-3%	-3	-14
N#C/C(=C/c1cn(-c2ccccc2)nc1-c1cccc(OCc2ccc(F)cc2)c1)C(=O)NCCCn1ccnc1	?	2.1µM*	3.7µM*	9	15
C/C(=N\NC(=O)c1ccc(F)cc1)c1cccc(NC(=O)c2ccco2)c1	-60%	?	43%	14	64
OCCNc1nc(Nc2ccccc2)nc(Nc2ccccc2)n1	1%	26%	-4%	-1	-15
Cc1ccc(NC(=O)Nc2cccs2)cc1	3%	7.4µM*	56%	28*	64*
Cc1ccc(-n2ccc(=O)c(C(=O)Nc3ccc(S(=O)(=O)Nc4nccs4)cc3)n2)cc1	-5%	?	0%	-4	-13
COc1ccc(/C=C/c2noc(-c3ccccc3O)n2)cc1	15%	?	-24%	56*	83*
COc1cc(NS(=O)(=O)c2ccc(NC(=O)c3cccs3)cc2)nc(OC)n1	3%	-8%	27%	4	1
CC(C)c1ccc(NC(=O)c2cc(S(=O)(=O)N3CCCCC3)c[nH]2)cc1	-3%	27%	29%	2	-7
O=c1[nH]c(CSc2ccccn2)nc2ccccc12	nt	319%	274%	43*	119*
Cc1cc(NC(=O)COc2c(C)cccc2C)no1	-8%	27%	?	1	-2
COc1cccc(CN2CC(C(=O)N3CCOCC3)CCC2=O)c1 (configuration not stated)	-12%	9%	-6%	46*	66*
O=C(Nc1cnn(Cc2c(Cl)cccc2Cl)c1)C(c1ccccc1)c1ccccc1	7%	?	nt	-1	-11
CCNc1nc(NCC)nc(Oc2ccc(OCC)nn2)n1	?	24%	-1%	-2	18
O=C(c1cc2cc(Br)ccc2oc1=O)N1CCCC1	3%	25%	nt	-2	1
CCc1nnc(NS(=O)(=O)c2ccc(N/C=C\C(=O)c3ccc(C)cc3)cc2)s1	-52%	134%	59%	28*	103*
SMILES	NS1 function inh	Pf growth 96h	Pf growth 48h	Cycloheximide cs	Shiga inhibitor
CCN1C(=NCc2ccc(OC)cc2)N[C@@H](c2ccccc2)[C@H](C(=O)OC)[C@H]1C	15%	?	48%	-1	-7
COc1ccc(/C(O)=C2/C(=O)C(=O)N(CCCN(C)C)C2c2cccnc2)cc1 (configuration not stated)	-2%	-1%	0%	4	-10
O=C(Cn1nnc2ccccc21)C1CC1	-7%	1%	15%	-2	-8
COc1cc(/C=N/O)cc(Br)c1OCc1ccc(Cl)cc1	-9%	?	-1%	-2	9
O=C(c1ccc2c3n(nc2c1)-c1ccc(Cl)cc1CO3)N1CCCCC1	-76%	292%	266%	46*	70*
CC(C)Nc1cc(C(F)(F)F)nc(-c2ccccn2)n1	18%	4.1µM*	5.2µM*	-3	-3
CC(/C=C/C(=O)NO)=C\[C@@H](C)C(=O)c1ccc(N(C)C)cc1	nt	nt	nt	-4	28
Cc1cccc(C(=O)Nc2ccccc2C(=O)OCc2c(C)noc2C)c1	-35%	11%	?	2	-17
O=C(Cc1ccc(F)cc1)Nc1ccc(Cl)cn1	-11%	54%	67%	26*	81
Cc1ccccc1CNC(=O)CC1C(=O)NCCN1Cc1c(F)cccc1Cl (configuration not stated)	1%	2.3µM*	0.83µM*	-2	-5
CC1(C)O[C@@H]2[C@H](O1)[C@@H](COS(=O)(=O)O)O[C@H]2n1cnc2c(N)ncnc21	nt	51%	30%	nt	nt
Nc1ccc2nc(SCC(=O)N3CCOCC3)sc2c1	2%	25%	36%	31*	71*
Cc1ccc2c(c1)C1CN(C)CCC1N2C(=O)COc1ccccc1F (configuration not stated)	0%	12µM*	?	-1	-4
Cc1ccc(N(CC(=O)NCc2ccc(F)cc2)C(=O)c2snc(C(N)=O)c2N)cc1C	7%	-4%	?	-6	-5
O=C(c1cn(-c2ccccc2)nc1-c1cccs1)N1CCN(c2ccccn2)CC1	-52%	nt	-12%	16*	43*
Cc1ccc(NC(=O)CCn2nnc3ccccc32)c(C)c1	-2%	13%	3%	-3	-10
COc1ccc(CN(C(=O)/C=C/c2ccccc2Cl)C2CCS(=O)(=O)C2)cc1 (configuration not stated)	20%	-4%	0%	34*	54
C=CCOc1ccc2nnc(C)n2n1	4%	27%	11%	-4	-4
O=C(N/N=C/c1ccc([N+](=O)[O-])o1)c1ccccc1NS(=O)(=O)c1cccs1	-4%	?	?	-3	1
CC(C)C(=O)NC(=S)NCC(=O)c1ccccc1	-9%	?	49%	29*	26
Cc1ccc(-c2nnc(NC(=O)c3ccco3)s2)cc1	-38%	?	66%	28*	96*
CC1CCN(C(=O)c2ccc(-c3ccccc3Cl)o2)CC1	nt	188%	140%	nt	nt
O=C(COC(=O)c1cccc([N+](=O)[O-])c1)NCC1CCCO1 (configuration not stated)	nt	33%	17%	6	24
Cc1ccc(NC(=O)N2CCN(C(=O)c3ccco3)CC2)cc1Cl	-3%	36%	?	-4	-5
COc1ccc(CC(=O)OCC(=O)c2ccc(OC)cc2)cc1	-10%	-8%	18%	-4	-8
COc1ccc(-n2ccnc2SCC(=O)NC2CCCC2)c(OC)c1	-2%	-5%	4%	7	-16
CCN(CC(=O)NC(C)(C)C)C(=O)CN1c2cccc3cccc(c23)S1(=O)=O	2%	2%	9%	1	10

Screening results: PubChem, National Center for Advancing Translational Sciences (NCATS)
